# Data from the supplement of paper PMC10849652.
# Of roughly 7,900 targets only a part is listed; those with a hit were picked by preference. About 0.6% of all pairs of compound and target were hits.
# Compound: CC[C@@H]1C(=O)N(C)c2cnc(Nc3ccc(C(=O)NC4CCN(C)CC4)cc3OC)nc2N1C1CCCC1
# Assay: log2 fold change, soluble protein after heating vs DMSO (PISA); higher = thermal stabilisation; K562 cells, 10 uM, 30 min; active = over 0.2 and 3.5 SD of the protein, either way, in both replicates (recomputed)
# Outline: (§1)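 K562 cells (2×10^6 cells/mL) were treated with 10 μM compound for 30 min, and aliquots were heated for 3 min over 48°C-58°C. Pooled aliquots were extracted in PBS with 0.5% NP-40 at 4°C, and the supernatant after 21,000xg for 90 min was measured by TMTpro 16plex LC-MS/MS with channel sums equalised. Reported thermal stability, relative to control samples and from duplicates, is a log2 fold change.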
# UniProt Q9UHB6, sequence (Q9UHB6 whole entry, looked up): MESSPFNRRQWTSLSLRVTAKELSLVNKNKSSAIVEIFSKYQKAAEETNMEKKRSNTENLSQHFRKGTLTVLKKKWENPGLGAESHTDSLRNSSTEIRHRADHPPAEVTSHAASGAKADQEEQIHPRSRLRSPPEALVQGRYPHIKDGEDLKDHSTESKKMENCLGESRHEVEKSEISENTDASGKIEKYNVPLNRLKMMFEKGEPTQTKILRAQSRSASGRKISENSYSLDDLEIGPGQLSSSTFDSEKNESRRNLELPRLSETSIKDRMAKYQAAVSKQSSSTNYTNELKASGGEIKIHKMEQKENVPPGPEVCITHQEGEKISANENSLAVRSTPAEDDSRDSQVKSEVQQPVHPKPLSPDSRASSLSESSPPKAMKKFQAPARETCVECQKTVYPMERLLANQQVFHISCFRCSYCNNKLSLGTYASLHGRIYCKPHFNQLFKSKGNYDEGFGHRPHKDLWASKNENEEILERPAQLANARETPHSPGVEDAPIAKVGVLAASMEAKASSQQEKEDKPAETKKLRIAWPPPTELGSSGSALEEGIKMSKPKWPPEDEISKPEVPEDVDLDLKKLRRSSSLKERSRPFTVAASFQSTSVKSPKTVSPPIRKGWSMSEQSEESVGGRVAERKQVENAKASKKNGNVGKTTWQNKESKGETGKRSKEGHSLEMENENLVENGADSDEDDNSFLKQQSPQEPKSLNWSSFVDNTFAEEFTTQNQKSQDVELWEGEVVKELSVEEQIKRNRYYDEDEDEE
# UniProt Q14681, sequence (Q14681 whole entry, looked up): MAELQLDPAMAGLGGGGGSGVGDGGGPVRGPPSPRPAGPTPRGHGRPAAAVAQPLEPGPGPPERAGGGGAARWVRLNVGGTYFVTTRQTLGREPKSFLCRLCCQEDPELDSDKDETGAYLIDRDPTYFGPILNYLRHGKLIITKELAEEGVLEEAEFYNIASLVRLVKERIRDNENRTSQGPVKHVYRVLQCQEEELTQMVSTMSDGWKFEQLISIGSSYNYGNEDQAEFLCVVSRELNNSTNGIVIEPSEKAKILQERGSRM
# UniProt Q8N108, sequence (Q8N108 whole entry, looked up): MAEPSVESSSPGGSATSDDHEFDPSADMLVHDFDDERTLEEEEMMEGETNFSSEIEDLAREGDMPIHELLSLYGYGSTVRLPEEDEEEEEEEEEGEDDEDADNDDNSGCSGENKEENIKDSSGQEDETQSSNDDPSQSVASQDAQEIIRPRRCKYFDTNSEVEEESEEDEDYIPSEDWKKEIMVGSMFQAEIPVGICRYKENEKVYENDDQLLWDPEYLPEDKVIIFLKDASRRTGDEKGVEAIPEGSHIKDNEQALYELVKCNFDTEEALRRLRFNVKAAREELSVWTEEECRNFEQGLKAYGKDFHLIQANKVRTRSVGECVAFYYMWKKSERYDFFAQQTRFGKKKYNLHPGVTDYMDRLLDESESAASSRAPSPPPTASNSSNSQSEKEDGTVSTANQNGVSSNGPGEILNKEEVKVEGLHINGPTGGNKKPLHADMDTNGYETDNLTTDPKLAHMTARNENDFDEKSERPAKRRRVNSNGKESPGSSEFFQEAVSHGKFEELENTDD
# UniProt Q8IWA4, sequence (Q8IWA4 whole entry, looked up): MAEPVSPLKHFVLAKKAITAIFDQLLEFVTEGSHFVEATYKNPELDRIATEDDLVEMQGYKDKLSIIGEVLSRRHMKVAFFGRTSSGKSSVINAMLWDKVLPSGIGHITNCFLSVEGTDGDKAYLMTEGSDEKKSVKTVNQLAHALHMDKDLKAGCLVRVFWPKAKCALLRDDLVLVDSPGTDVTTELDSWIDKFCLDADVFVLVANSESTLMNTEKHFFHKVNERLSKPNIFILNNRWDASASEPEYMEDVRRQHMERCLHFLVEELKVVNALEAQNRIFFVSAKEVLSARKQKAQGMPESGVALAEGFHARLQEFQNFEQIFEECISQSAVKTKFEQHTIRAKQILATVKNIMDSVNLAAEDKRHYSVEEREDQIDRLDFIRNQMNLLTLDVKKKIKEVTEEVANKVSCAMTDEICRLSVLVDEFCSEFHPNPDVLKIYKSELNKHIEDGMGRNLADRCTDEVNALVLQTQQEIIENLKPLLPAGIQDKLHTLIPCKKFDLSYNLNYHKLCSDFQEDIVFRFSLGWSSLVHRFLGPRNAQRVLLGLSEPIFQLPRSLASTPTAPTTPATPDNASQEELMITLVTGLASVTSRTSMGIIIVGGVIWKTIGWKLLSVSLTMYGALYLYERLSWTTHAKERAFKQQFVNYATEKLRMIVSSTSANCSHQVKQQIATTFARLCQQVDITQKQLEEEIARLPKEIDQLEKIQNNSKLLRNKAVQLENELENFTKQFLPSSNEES
# UniProt Q71RC2, sequence (Q71RC2 whole entry, looked up): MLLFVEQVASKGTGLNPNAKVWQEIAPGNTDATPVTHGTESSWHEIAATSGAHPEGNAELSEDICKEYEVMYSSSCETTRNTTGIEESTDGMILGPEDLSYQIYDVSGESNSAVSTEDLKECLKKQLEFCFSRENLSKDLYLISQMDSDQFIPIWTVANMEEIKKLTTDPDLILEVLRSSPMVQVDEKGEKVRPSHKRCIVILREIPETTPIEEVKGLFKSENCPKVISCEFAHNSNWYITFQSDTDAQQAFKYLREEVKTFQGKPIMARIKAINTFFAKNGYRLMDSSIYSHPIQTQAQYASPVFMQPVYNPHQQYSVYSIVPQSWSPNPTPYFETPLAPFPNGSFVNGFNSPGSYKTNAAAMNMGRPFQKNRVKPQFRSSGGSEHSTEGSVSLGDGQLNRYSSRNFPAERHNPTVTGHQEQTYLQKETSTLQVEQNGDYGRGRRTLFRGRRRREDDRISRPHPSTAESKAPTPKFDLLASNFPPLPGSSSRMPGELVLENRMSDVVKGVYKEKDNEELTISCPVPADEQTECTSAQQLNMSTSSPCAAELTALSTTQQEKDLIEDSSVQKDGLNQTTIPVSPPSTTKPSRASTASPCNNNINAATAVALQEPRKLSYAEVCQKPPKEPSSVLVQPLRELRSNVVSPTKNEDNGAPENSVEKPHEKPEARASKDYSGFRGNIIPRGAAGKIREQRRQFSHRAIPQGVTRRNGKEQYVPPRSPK
# UniProt A8MWY0, sequence (A8MWY0 whole entry, looked up): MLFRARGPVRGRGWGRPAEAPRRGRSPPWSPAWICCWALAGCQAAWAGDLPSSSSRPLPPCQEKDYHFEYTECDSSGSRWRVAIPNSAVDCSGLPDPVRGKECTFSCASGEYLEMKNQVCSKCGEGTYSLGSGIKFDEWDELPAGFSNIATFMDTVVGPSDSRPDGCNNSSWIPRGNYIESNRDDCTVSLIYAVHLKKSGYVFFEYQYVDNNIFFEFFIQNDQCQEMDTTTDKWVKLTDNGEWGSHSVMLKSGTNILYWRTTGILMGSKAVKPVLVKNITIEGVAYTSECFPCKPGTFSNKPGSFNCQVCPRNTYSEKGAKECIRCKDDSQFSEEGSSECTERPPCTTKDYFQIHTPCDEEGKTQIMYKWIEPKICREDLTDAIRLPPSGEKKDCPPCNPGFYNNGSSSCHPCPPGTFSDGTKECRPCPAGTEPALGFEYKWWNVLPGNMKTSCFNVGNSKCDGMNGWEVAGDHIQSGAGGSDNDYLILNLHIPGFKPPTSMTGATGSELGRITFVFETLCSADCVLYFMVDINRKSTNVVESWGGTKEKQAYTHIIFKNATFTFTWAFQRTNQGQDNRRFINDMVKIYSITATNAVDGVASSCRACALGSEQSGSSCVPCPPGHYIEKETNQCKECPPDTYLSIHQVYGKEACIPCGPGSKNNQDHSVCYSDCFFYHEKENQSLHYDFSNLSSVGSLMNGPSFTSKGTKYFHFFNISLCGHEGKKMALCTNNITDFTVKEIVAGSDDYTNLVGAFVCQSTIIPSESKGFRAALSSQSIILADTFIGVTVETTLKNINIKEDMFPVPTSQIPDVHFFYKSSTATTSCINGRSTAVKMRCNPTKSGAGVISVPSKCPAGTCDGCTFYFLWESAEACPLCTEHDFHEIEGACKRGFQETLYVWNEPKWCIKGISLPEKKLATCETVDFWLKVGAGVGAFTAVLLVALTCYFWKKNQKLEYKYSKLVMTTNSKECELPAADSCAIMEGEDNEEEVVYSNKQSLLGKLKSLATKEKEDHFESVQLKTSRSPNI
# UniProt A1L0T0, sequence (A1L0T0 whole entry, looked up): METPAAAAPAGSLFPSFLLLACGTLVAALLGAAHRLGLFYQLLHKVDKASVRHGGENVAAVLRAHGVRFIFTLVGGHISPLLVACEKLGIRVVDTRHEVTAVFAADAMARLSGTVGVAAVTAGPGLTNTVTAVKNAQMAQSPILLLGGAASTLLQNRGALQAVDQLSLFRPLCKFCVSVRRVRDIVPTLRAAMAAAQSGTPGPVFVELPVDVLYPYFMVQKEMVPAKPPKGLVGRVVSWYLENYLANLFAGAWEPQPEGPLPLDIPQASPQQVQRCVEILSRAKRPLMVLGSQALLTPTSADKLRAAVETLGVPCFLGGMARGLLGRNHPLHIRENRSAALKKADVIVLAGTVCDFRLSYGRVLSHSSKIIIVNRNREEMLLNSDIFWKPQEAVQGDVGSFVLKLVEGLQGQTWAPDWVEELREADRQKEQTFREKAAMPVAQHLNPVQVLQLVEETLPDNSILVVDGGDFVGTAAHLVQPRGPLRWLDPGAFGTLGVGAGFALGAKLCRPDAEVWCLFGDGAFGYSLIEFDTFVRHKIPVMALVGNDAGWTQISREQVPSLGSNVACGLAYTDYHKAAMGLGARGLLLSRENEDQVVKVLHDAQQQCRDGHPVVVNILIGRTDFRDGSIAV
# UniProt Q9GZY8, sequence (Q9GZY8 whole entry, looked up): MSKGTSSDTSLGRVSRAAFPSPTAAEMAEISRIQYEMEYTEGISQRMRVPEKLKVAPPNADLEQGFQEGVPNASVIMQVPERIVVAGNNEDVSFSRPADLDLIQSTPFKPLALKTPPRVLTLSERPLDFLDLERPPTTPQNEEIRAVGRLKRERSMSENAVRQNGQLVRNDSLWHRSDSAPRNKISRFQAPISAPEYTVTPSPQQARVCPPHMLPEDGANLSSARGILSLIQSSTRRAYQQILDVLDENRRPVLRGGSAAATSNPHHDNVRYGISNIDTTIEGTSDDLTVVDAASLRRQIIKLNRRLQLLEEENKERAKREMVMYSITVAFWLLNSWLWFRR
row,Target,log2 fold change
1,KIAA1324L (UniProt A8MWY0),-0.312 (active)
2,MIER1 isoform 12 (UniProt Q8N108),-0.032 (inactive)
3,MIA2 (UniProt Q96PC5),-0.039 (inactive)
4,LIMA1 isoform 4 (UniProt Q9UHB6),-0.006 (inactive)
5,METTL18 (UniProt O95568),0.02 (inactive)
6,KIF21A isoform 4 (UniProt Q7Z4S6),0.073 (inactive)
7,LUC7L (UniProt Q9NQ29),0.006 (inactive)
8,KEL (UniProt P23276),0.195 (inactive)
9,LEO1 (UniProt Q8WVC0),-0.021 (inactive)
10,LARP4 isoform 4 (UniProt Q71RC2),-0.016 (inactive)
11,MFF (UniProt Q9GZY8),-0.007 (inactive)
12,MFN1 (UniProt Q8IWA4),-0.099 (inactive)
13,MCL1 (UniProt Q07820),-0.03 (inactive)
14,LYN (UniProt P07948),-0.016 (inactive)
15,ILVBL (UniProt A1L0T0),0.049 (inactive)
16,KCTD2 (UniProt Q14681),0.003 (inactive)

# Compound: CC[C@@H]1C(=O)N(C)c2cnc(Nc3ccc(C(=O)N[C@H]4CC[C@H](N5CCN(CC6CC6)CC5)CC4)cc3OC)nc2N1C(C)C [volasertib]
# Assay: as above
# Outline: as §1
row,Target,log2 fold change
1,IWS1 (UniProt Q96ST2),0.034 (inactive)
2,LUC7L2 (UniProt Q9Y383),-0.345 (active)
3,MARK3 (UniProt P27448),-0.078 (inactive)
4,MIEF1 (UniProt L0R8F8),-0.076 (inactive)
5,KIF11 (UniProt P52732),-0.42 (inactive)
6,LPIN3 isoform 2 (UniProt Q9BQK8),-0.015 (inactive)
7,INPP5B (UniProt P32019),-0.04 (inactive)
8,LNPEP (UniProt Q9UIQ6),-0.182 (inactive)
9,KDM1A isoform 2 (UniProt O60341),-0.028 (inactive)
10,IPO13 (UniProt O94829),-0.291 (active)
11,MIEF1 (UniProt Q9NQG6),-0.098 (inactive)
12,KDELR2 (UniProt P33947),-0.18 (inactive)
13,KTN1 (UniProt Q86UP2),-0.242 (inactive)
14,KHDRBS1 (UniProt Q07666),0.106 (inactive)
15,KSR1 (UniProt Q8IVT5),-0.182 (inactive)
16,LUC7L3 (UniProt O95232),-0.185 (inactive)
17,LAMP2 (UniProt P13473),0.069 (inactive)
18,MED1 (UniProt Q15648),0.077 (inactive)
19,MICU2 (UniProt Q8IYU8),-0.118 (inactive)
20,ILK (UniProt Q13418),0.064 (inactive)

row,Target,log2 fold change
1,KIF13A (UniProt Q9H1H9),-0.041 (inactive)
2,KIF3A (UniProt Q9Y496),-0.039 (inactive)
3,KDM5D isoform 3 (UniProt Q9BY66),-0.404 (inactive)
4,KIAA1324L (UniProt A8MWY0),-0.293 (active)
5,MIER1 isoform 12 (UniProt Q8N108),-0.102 (inactive)
6,MIA2 (UniProt Q96PC5),-0.29 (active)
7,LIMA1 isoform 4 (UniProt Q9UHB6),-0.115 (inactive)
8,METTL18 (UniProt O95568),-0.159 (inactive)
9,KIF21A isoform 4 (UniProt Q7Z4S6),-0.019 (inactive)
10,LUC7L (UniProt Q9NQ29),-0.005 (inactive)
11,KEL (UniProt P23276),-0.085 (inactive)
12,LEO1 (UniProt Q8WVC0),-0.402 (active)
13,LARP4 isoform 4 (UniProt Q71RC2),-0.351 (inactive)
14,MFF (UniProt Q9GZY8),0 (inactive)
15,MFN1 (UniProt Q8IWA4),-0.136 (inactive)
16,MCL1 (UniProt Q07820),-0.038 (inactive)
17,LYN (UniProt P07948),-0.023 (inactive)
18,ILVBL (UniProt A1L0T0),0.069 (inactive)
19,KCTD2 (UniProt Q14681),0.029 (inactive)

# Compound: CC[C@H](C)N1C=C(C2=C(C=C(C=C21)C3=CN=C(C=C3)N4CCNCC4)C(=O)NCC5=C(C=C(NC5=O)C)C)C
# Assay: as above
# Outline: as §1
row,Target,log2 fold change
1,IWS1 (UniProt Q96ST2),0.029 (inactive)
2,LUC7L2 (UniProt Q9Y383),0.044 (inactive)
3,MARK3 (UniProt P27448),0.097 (inactive)
4,MIEF1 (UniProt L0R8F8),-0.106 (inactive)
5,KIF11 (UniProt P52732),0.081 (inactive)
6,LPIN3 isoform 2 (UniProt Q9BQK8),0.04 (inactive)
7,INPP5B (UniProt P32019),0.002 (inactive)
8,LNPEP (UniProt Q9UIQ6),-0.016 (inactive)
9,KDM1A isoform 2 (UniProt O60341),0.06 (inactive)
10,IPO13 (UniProt O94829),-0.081 (inactive)
11,MIEF1 (UniProt Q9NQG6),0.031 (inactive)
12,KDELR2 (UniProt P33947),-0.089 (inactive)
13,KTN1 (UniProt Q86UP2),0.028 (inactive)
14,KHDRBS1 (UniProt Q07666),0.074 (inactive)
15,KSR1 (UniProt Q8IVT5),0.179 (inactive)
16,LUC7L3 (UniProt O95232),0.027 (inactive)
17,LAMP2 (UniProt P13473),-0.023 (inactive)
18,MED1 (UniProt Q15648),0.076 (inactive)
19,MICU2 (UniProt Q8IYU8),0 (inactive)
20,ILK (UniProt Q13418),0.035 (inactive)

row,Target,log2 fold change
1,KIF13A (UniProt Q9H1H9),-0.003 (inactive)
2,KIF3A (UniProt Q9Y496),-0.187 (inactive)
3,KDM5D isoform 3 (UniProt Q9BY66),0.032 (inactive)
4,KIAA1324L (UniProt A8MWY0),-0.012 (inactive)
5,MIER1 isoform 12 (UniProt Q8N108),0.066 (inactive)
6,MIA2 (UniProt Q96PC5),0.005 (inactive)
7,LIMA1 isoform 4 (UniProt Q9UHB6),-0.021 (inactive)
8,METTL18 (UniProt O95568),0.032 (inactive)
9,KIF21A isoform 4 (UniProt Q7Z4S6),0.038 (inactive)
10,LUC7L (UniProt Q9NQ29),0.005 (inactive)
11,KEL (UniProt P23276),-0.085 (inactive)
12,LEO1 (UniProt Q8WVC0),-0.013 (inactive)
13,LARP4 isoform 4 (UniProt Q71RC2),0.117 (inactive)
14,MFF (UniProt Q9GZY8),-0.046 (inactive)
15,MFN1 (UniProt Q8IWA4),-0.056 (inactive)
16,MCL1 (UniProt Q07820),-0.033 (inactive)
17,LYN (UniProt P07948),0.033 (inactive)
18,ILVBL (UniProt A1L0T0),-0.034 (inactive)
19,KCTD2 (UniProt Q14681),-0.033 (inactive)
